Compound activity from PubChem.
eIF4H FP inh = inhibitors of RNA binding by human eIF4H | eIF4H fluorescence polarization binding assay | inhibition, % at 35 µM | 290,000 compounds, 0.94% hits | Q15056 | AID 2012;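 also: calls also rest on retests at 20 µM and on dose response follow-up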
ALR inh = inhibitors of human sulfhydryl oxidase ALR; purified ALR, DTT oxidation, H2O2 HRP-luminol luminescence; inhibition, % (no concentration beside the values); 290,000 compounds, 3.8% hits; AID 485317;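 active = mean replicate inhibition above about 79%, with every replicate also reaching it, limit read from the data; inconclusive = only one of the two criteria met; inactive = mean below limit and not every replicate reaching it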
Target sequence (P55789 whole entry, looked up): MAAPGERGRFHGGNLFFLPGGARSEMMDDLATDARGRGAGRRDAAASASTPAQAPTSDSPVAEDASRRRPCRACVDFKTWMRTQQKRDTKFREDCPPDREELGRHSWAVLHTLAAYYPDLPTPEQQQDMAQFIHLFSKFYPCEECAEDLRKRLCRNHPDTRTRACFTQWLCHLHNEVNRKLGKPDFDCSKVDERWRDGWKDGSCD
PABP1 MLLE inh = inhibitors of microRNA-mediated deadenylation, human PABP1 MLLE binding. GST-MLLE / FITC-PAM2 fluorescence polarization. inhibition, % at 20 µM. 360,000 compounds, 0.36% hits. AID 588489; in the data active = inhibition above about 35%, passing the limit was not always enough;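 also: plate controls were DMSO wells with GST-MLLE for no effect and wells lacking GST-MLLE protein for full effect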
Efflux pump inh = antifungal efflux pump inhibition, Nile Red retention. S. cerevisiae Candida pump triplex. 330,000 compounds, 0.44% hits. inhibition, % at 10 µM;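 active = plate passing quality check with inhibition over a set limit, or well fluorescence over plate mean plus 4 SD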;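 also: Nile Red retained in pooled yeast measured as flow cytometry median fluorescence; 0% = buffer negative control and 100% = Enniatin B positive control; higher means more Nile Red kept so more efflux inhibition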
SUMO HTRF inh = inhibitors of human SUMOylation (UBC9); inhibition, % at 35 µM; 290,000 compounds, 0.36% hits; P63279; HTRF SUMOylation assay, SAE1/SAE2 + UBC9, in vitro; in the data active = inhibition above about 50%, passing the limit was not always enough; inconclusive = no clear call, values can overlap the other calls
PABP FP inh = blocks human PABP binding to poly(A) RNA | P11940 | fluorescence polarization | inhibition, % at 35 µM | 290,000 compounds, 1% hits | AID 2014;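 also: calls also rest on retests at 20 µM and on dose response follow-up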
* hit, by the source's call; u = inconclusive; x = not tested or not shown. Only some compounds are listed: those with a hit (about 4.7% of all), similar ones and a draw of the others. Unless noted, no rule for the calls is given here.

SMILES | eIF4H FP inh | ALR inh | PABP1 MLLE inh | Efflux pump inh | SUMO HTRF inh | PABP FP inh
c1ccc(Nc2ccnc(Nc3ccccc3)n2)cc1 | 1 | 96* | 11 | 0 | -11 | 13
COc1ccc(NC2c3ccccc3C(=O)N2c2cccnc2)cc1Cl (configuration not stated) | -1 | 83* | 16 | 0 | 13 | -7
CCCn1c(SCC(=O)Nc2cc(Cl)ccc2OC)nc(O)cc1=O | x | 98* | 7 | 0 | x | x
N#CC1=C(N)Oc2cc(N)ccc2C1c1ccc(Cl)cc1 (configuration not stated) | 0 | 57 | -5 | 0 | -12 | -3
Cc1ccc(OCC(=O)Nc2ccc(S(=O)(=O)Nc3onc(C)c3C)cc2)cc1 | -9 | x | -3 | 1 | -10 | 5
Cc1ccc(C)c2c1cc(C)c1nnc(SCC(=O)c3cccs3)n12 | -5 | -3 | -43 | 0 | -2 | -10
COc1ccc(NC(=O)CSc2nc3sc4c(c3c(=O)n2-c2ccc(OC)cc2)CCN(C)C4)cc1 | -13 | 98* | 10 | 0 | 4 | -24
COc1cc(/C=N/NC(=O)C(=O)N2CCCC2)ccc1O | -4 | x | -3 | 0 | 3 | 2
NCCCCCc1nnc(SCc2ccc(Cl)cc2Cl)o1 | 6 | 99* | 6 | 0 | 9 | 5
COc1ccc(-c2c(C)nn(Cc3ccccc3)c2N)cc1 | -3 | 97* | 3 | 0 | -14 | 14
CCOc1ccc2nc3cc(N=Nc4ccc(N)nc4N)ccc3c(N)c2c1 | x | x | 82* | x | x | x
COc1cc(OC)cc(C(=O)N[C@H](C(=O)OCC(=O)N2CCN(S(=O)(=O)c3ccc(C)cc3)CC2)C(C)C)c1 | x | x | -21 | x | x | x
CCc1ccc(Oc2nnnn2-c2ccc(C(N)=O)cc2)cc1 | -3 | -3 | -3 | 0 | 8 | -7
CCCn1cc(C(CC(=O)O)C(=O)O)c2ccccc21 (configuration not stated) | -1 | 1 | -4 | 0 | -1 | 7
Cc1ccc(NC(=O)CN2C(=O)S/C(=C\c3ccc(-c4cccc(C(=O)O)c4C)o3)C2=O)cc1 | 74* | -2 | x | 0 | 26 | 52*
Cn1cc(C(CC(=O)O)C(=O)O)c2ccccc21 (configuration not stated) | -4 | -4 | 14 | 0 | 10 | 2
CN1CCCN(S(=O)(=O)c2ccc(Cl)c(Cl)c2)CC1 | -4 | x | 3 | x | 23 | 0
COc1ccc(-c2c(-c3ccc(C#N)cc3)oc(=O)c3cc(OC)c(OC)cc23)cc1 | x | -4 | -11 | 0 | x | x
Cc1ccc(CCNC(=O)c2coc3nc4ccccc4nc23)cc1 | 73 | -1 | -28 | 1 | 4 | 51*
CCn1c2ccccc2c2cc(NC(=O)CSc3nnc(-c4ccc(OC)c(OC)c4)n3N)ccc21 | -4 | 98* | -18 | 0 | -8 | -10
O=C(CSc1nnc(COc2ccc(Cl)cc2)o1)N(c1ccccc1)C1CCS(=O)(=O)C1 (configuration not stated) | x | x | -9 | x | x | x
CCCn1c(N)c(N(CCOC)C(=O)COC(=O)COc2c(C)cc(C)cc2C)c(=O)[nH]c1=O | x | x | 8 | x | x | x
CC[n+]1c(/C=C(\C)SC)sc2ccccc21 | 5 | 13 | 20 | 0 | 1 | 5
O=S(=O)(c1ccc(NC(=S)N/N=C/c2ccc(O)c(O)c2)cc1)N1CCOCC1 | 6 | 99* | 28 | 0 | 15 | 20
N=c1c(S(=O)(=O)c2ccc(Cl)cc2)cc2c(=O)n3ccccc3nc2n1Cc1ccco1 | 73* | x | -39 | 0 | x | 65*
SMILES | eIF4H FP inh | ALR inh | PABP1 MLLE inh | Efflux pump inh | SUMO HTRF inh | PABP FP inh
Cc1cc(C)nc(NCC(O)CNc2ccccc2Cl)n1 (configuration not stated) | 10 | 92* | 1 | 0 | 0 | 5
Cc1nccc2oc(=O)c(NC(=O)c3ccc(Cl)cc3)cc12 | -10 | 14 | 0 | 0 | 29 | -2
CN(CCCNC(=O)c1cccc(N2CCCC2=O)c1)c1ccccc1 | 33 | 98* | -12 | 0 | -23 | -5
O=C(NCCO)/C(=C\c1cccs1)NC(=O)c1cccs1 | 3 | -5 | -4 | 0 | -1 | 120*
CCc1ccc2[nH]c(=O)c(-c3ccccc3)c(O)c2c1 | -3 | 1 | -5 | 0 | 9 | -2
Cc1cc(NS(=O)(=O)c2ccc(NC(=O)Nc3cccc(Cl)c3)cc2)no1 | -8 | 98* | -10 | 0 | 30 | 2
CN(/N=C/c1cc(Cl)ccc1O)C1=NS(=O)(=O)c2ccccc21 | -9 | x | -3 | 0 | 13 | 20
Nc1nc(-c2ccc(Cl)cc2)nn1C(=O)c1cccnc1 | -4 | 3 | -11 | 0 | 9 | 2
COc1ccccc1CNC(=O)c1c(N)n(CCCN2CCOCC2)c2nc3ccccc3nc12 | 6 | x | 3 | x | 52* | 14
CCOC(=O)C1(CCOc2ccccc2)CCN(Cc2ccc(OC)c(COC)c2)CC1 | 13 | -21 | 0 | 0 | -15 | 6
N#CC(=Cc1ccc(-c2ccccc2)cc1)C(=O)c1ccccc1 | x | x | -2 | x | x | x
CN(CC(=O)Nc1ccc(F)c(F)c1F)C(=O)CCCSc1nc2ccccc2[nH]1 | x | 4 | -7 | 0 | x | x
Oc1ccc(-c2nc3ncccn3c2Nc2ccc3c(c2)OCO3)cc1 | 18 | 99* | 3 | 0 | 13 | 17
O=C(CN1C(=O)CSc2ccccc21)Nc1ccc2c(c1)OCCO2 | 0 | -2 | 16 | -1 | 3 | 1
NC(N)=NC(=S)Nc1ccc(Cl)cc1 | -5 | 13 | 45* | 0 | 6 | 4
O=C1c2ccccc2C(Nc2ccc(F)c(Cl)c2)N1Cc1ccco1 (configuration not stated) | 6 | 3 | -11 | 0 | -9 | -8
COc1cccc(C2NC(c3cccc(OC)c3O)C(C)C(=O)C2C)c1O (configuration not stated) | -5 | 87* | -5 | 0 | 15 | -5
CCN(CC)c1ccc(NC(=O)CN2CCN(c3ccc(F)cc3)CC2)cc1 | 11 | 79* | -12 | 0 | 5 | -3
COc1cccc(NC(=O)CN(C)C(=O)CSc2ncnc3sc(C)c(C)c23)c1 | x | -9 | -37 | 0 | x | x
